ST2 inh – inhibitors of human ST2 (IL1RL1) binding to IL-33, primary screen, biochemical, AlphaLISA | Interleukin-1 receptor-like 1 (Homo sapiens), Q01638 | AlphaLISA ST2-Fc/biotin-IL-33 interaction, 1 h | inhibition, % for hits at 17 µM | 78,000 tested, 2.3% active | AID 1259354, 2018; in the data active = inhibition above about 30%
Target sequence (Q01638 whole entry, looked up): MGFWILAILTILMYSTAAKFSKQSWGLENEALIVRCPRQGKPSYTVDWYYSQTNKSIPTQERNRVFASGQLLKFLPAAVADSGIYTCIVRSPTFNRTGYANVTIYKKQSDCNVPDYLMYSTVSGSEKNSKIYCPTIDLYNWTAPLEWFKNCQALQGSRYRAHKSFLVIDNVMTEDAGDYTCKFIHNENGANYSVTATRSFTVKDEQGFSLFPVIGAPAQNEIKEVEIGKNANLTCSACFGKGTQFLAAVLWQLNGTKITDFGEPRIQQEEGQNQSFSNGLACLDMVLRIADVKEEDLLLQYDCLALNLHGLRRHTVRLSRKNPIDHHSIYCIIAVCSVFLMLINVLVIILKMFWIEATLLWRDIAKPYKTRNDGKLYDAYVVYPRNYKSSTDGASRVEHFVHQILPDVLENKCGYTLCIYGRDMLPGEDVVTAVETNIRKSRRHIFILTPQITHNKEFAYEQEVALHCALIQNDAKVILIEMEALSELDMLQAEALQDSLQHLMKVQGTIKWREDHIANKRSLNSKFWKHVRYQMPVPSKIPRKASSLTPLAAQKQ
Of the large screens only hits and unclear results are named; the others gave an inactive call. The full list was thinned out, with hits kept by preference.

O=C(COc1ccccc1)NC1CC(=O)N(Cc2ccccc2C(F)(F)F)C1 (stereo not given)	none
CCc1ccc(C(=O)c2c[nH]c3ccc(C)cc3c2=O)cc1	none
COc1ccc(NC(=O)c2cc3cc4ccc(C)cc4nc3s2)cc1OC	none
Cc1ccc(C(=O)c2ccc(Cl)cc2)cc1[N+](=O)[O-]	ST2 inh 42%
CN(C)c1ccc(/C=c2\sc3nc4ccccc4n3c2=O)cc1	none
CN1CCN(C(=O)/C(=C\c2cccnc2)NC(=O)c2ccco2)CC1	none
COc1ccc(/C=C2\SC(=O)N(CC(=O)N3CCCCC3)C2=O)cc1OC	none
O=C(c1cccc([N+](=O)[O-])c1)N1N=C(C2CCCCC2)CC1(O)C(F)(F)F (stereo not given)	none
COc1cc(CNCc2ccc(OC)c(Br)c2)cc(OC)c1	none
CCOc1ccc(/C=C2\N=C(c3ccccc3Cl)OC2=O)cc1	none
COc1cc(NC(=O)Cn2c(=O)sc3ccccc32)cc(OC)c1	none
COC(=O)C1C(=O)C2=C(CC1C)NC(C)=C(C(=O)OC1CCCC1)C2c1ccc(OC)c(O)c1 (stereo not given)	none
COc1ccc(NC(=O)NC2CCCN(C3CCCCCC3)C2)cc1OC (stereo not given)	none
O=C(O)c1ccc(C(=O)O)c(-c2ccccc2)c1	none
CCCc1cc(CN(C)C(=O)c2cc(NC(=O)c3ccccc3)cc3ncn(C4CCCC4)c23)[nH]n1	none
CCOC(=O)c1ccc2[nH]cc(C(=O)c3ccc(C)cc3)c(=O)c2c1	none
O=C(C1CCCN1S(=O)(=O)c1cccc2nsnc12)N1CCCCC1 (stereo not given)	none
CN1C[C@@H](NC(=O)c2ccc3c(c2)OCO3)C[C@H]1c1nc(-c2cccnc2)no1	none
O=[N+]([O-])c1ccccc1CN1CCN(c2ccccn2)CC1	none
Cc1ccccc1Nc1sc(C(=O)c2ccccc2)c(N)c1C#N	none
O[C@@H]1C[C@@H](c2nc(-c3ccc(C(F)(F)F)cc3)no2)N(Cc2ccc(-c3ccccn3)cc2)C1	none
CC(C)c1cc(C(=O)Nc2c(Cl)cccc2Cl)no1	none
CC(=O)Nc1ccc(NC(=O)NC2(c3ccccc3)CC2)cc1	none
CCS(=O)(=O)N1CCCC(C(=O)NC(C)C)C1 (stereo not given)	none
Cc1nc(C)c2c(=O)oc3ccc(Cl)cc3c2c1C	none
Cc1ccc(NC(=O)CCN2C(=O)S/C(=C\c3ccccc3)C2=O)cc1	none
O=C1c2ccccc2C(=O)N1CC(O)COc1ccccc1 (stereo not given)	none
O=C(Nc1ccc(I)cc1)c1cccc([N+](=O)[O-])c1	none
COc1ccc(NC2CCCN(C(=O)/C=C/c3cccc(Cl)c3)C2)cc1OC (stereo not given)	none
CCc1ccc(NC(=O)CN2CCCN(Cc3cccc(F)c3)S2(=O)=O)cc1	none
O=[N+]([O-])c1ccc(C2CNC(c3ccccc3)O2)cc1 (stereo not given)	none
N#C/C(=C\c1ccccc1[N+](=O)[O-])c1nc(-c2ccccc2)cs1	ST2 inh 50.0%
CC(C)CN1C(=O)c2ccc(C(=O)c3ccc(C(=O)O)cc3)cc2C1=O	none
CC1(C)OC(=O)C(=CNc2cccc(C(=O)O)c2)C(=O)O1	ST2 inh 33.0%
O=C(C1CCN(c2ccc(-c3ccc(Br)s3)nn2)CC1)N1CCOCC1	none
O=C(Cc1ccc(F)cc1)NCCc1nnc2n1CCN(Cc1c(F)cccc1F)CC2	none
O=C(CN1C(=O)C2CCCCN2C(=O)c2ccccc21)N1CCN(Cc2ccccc2)CC1 (stereo not given)	none
O=C1[C@H]2C3c4ccccc4C(CO)(c4ccccc43)[C@H]2C(=O)N1c1ccccc1Cl	none
CCNc1ccc(Cl)cc1[N+](=O)[O-]	ST2 inh 31%
COc1ccc(NC(=O)c2ccccc2Br)cc1	none
Cc1cccc(C2=N/C(=C\c3ccc(Br)cc3)C(=O)O2)c1	none
CCOc1ccccc1-c1nc(C(N)=O)c2c(n1)n(-c1ccc(C)c(C)c1)c(=O)n2C	none
COc1ccccc1/C=C1N=C(/C=C/c2ccccc2OC)OC\1=O	ST2 inh 37%
O=C(CN1C(=O)/C(=C\c2cccc(Cl)c2)Sc2ccccc21)N1CCCCC1	ST2 inh 33%
O=C(O)[C@H]1C[C@@H](C(=O)N2CCCC2)CN(C(=O)C2(Cn3cccn3)CC2)C1	none
Cn1cc(CC(=O)N2CCN(c3ccc(F)cc3)CC2)c2ccccc21	none
O=C(CCN1C(=O)c2cccc([N+](=O)[O-])c2C1=O)Nc1ccc(F)cc1	none
Cc1c(C(C)NCc2ccc(F)c(F)c2)cnn1-c1ccccc1 (stereo not given)	none
COc1ccc(C(=O)Nc2ccc(N3CCCC3)cc2)cc1	ST2 inh 59%
CC(C)CNC(=O)NCCc1nc2cccnc2n1Cc1ccccc1	none
Cc1ccc(C2=C/C(=C\c3cccs3)C(=O)O2)cc1C	ST2 inh 68.0%
COc1ccccc1/C=C/C1=NC(=C\c2c(F)cccc2Cl)/C(=O)O1	none
COc1ccc(Cn2c(CNS(=O)(=O)c3ccccc3)nc3cccnc32)cc1	none
CC1(C)Cc2nc3sc4c(=O)[nH]cnc4c3cc2CS1	ST2 inh 80%
COc1ccc(Cc2c(O)nc3n(c2=O)CCCS3)cc1	none
O=C(CN1C(=O)/C(=C\c2ccc(C(F)(F)F)cc2)Sc2ccccc21)N1CCCC1	ST2 inh 30%
CCN(CC)c1ccc(C2Oc3nc(SC)nnc3-c3ccccc3N2C(C)=O)c(OC)c1 (stereo not given)	ST2 inh 36.0%
CCN(CC)CCN1C(=O)C(=O)C(=C(O)c2ccc(Cl)cc2)C1c1ccc(OC)cc1 (stereo not given)	none
CCN(CCCNC(=O)c1cc2cc3ccc(OC)cc3nc2s1)c1ccccc1	ST2 inh 31.0%
O=C1OC(c2ccccc2)OC(=O)C1=Cc1ccc(-c2cc(C(=O)O)ccc2Cl)o1 (stereo not given)	none
Cc1ccc(N=c2oc3ccc(Br)cc3cc2C(N)=O)cc1	none
Cc1ccc([N+](=O)[O-])cc1NC(=O)CCCN1C(=O)c2ccccc2C1=O	none
CCCn1c2ccccc2c2nnc(SCC(=O)c3ccccc3)nc21	none
Cc1ccc(CNS(=O)(=O)c2ccc(Br)s2)cc1	none
CC(=O)c1ccc(NC(=O)O[C@@H]2CO[C@H]3[C@@H]2OC[C@@H]3NC(=S)Nc2ccccc2)cc1	ST2 inh 41%
CCCCNc1nc2c(c(=O)n(Cc3cccc(Br)c3)c(=O)n2C)n1C	ST2 inh 32%
C=CCn1ncc(CN2CCC3(CCNCC3)CC2)c1C	none
Cc1ccc(C2=N/C(=C\c3ccccc3)C(=O)O2)cc1[N+](=O)[O-]	none
COc1ccccc1/C=C1\N=C(c2cccc([N+](=O)[O-])c2)OC1=O	none
COc1cc(/C=C2\SC(c3ccc(C)cc3)=NC2=O)cc(OC)c1O	ST2 inh 80%
O=C(O)CNc1cc(-c2ccccc2C(F)(F)F)c2cc[nH]c2n1	none
COCCCNC(=O)c1cc2cc3cc(OC)ccc3nc2s1	none
CCOc1cc(C=C2C(=O)c3ccccc3C2=O)ccc1OC(C)C(=O)O (stereo not given)	none
Cc1nnnn1CCCN1CCOC(c2ccc(Cl)c(Cl)c2)C1 (stereo not given)	none
COc1ccc(C(=O)N2CCCCC2)cc1[N+](=O)[O-]	none
OC(COc1ccccc1)Cn1ccnc1 (stereo not given)	none
COc1ccc([N+](=O)[O-])cc1NC(=O)c1ccoc1C	none
CN1C[C@@H](NC(=O)CCC(=O)O)C[C@H]1c1nc(-c2ccccc2)no1	none
COc1ccccc1/C=C/C1=NC(=C\c2ccccc2)/C(=O)O1	ST2 inh 38%
Cc1cc(Cl)ccc1C(=O)C1CCCN(C(=O)/C=C/c2cnc[nH]2)C1 (stereo not given)	none
CCOC(=O)c1ccc2[nH]cc(C(=O)c3ccccc3)c(=O)c2c1	none
O=C(Nc1ccc(Cl)cc1[N+](=O)[O-])c1cccs1	ST2 inh 33%

Compound activity from PubChem.
